In PubChem BioAssay one finds outcome data, which are given here for 40 molecules.

Measured potencies and affinities stand elsewhere. Calls of active or inactive are those of the source. The limit is not given here; nearly all actives have IC50 up to about 0.91 µM.

Sequence of Calcium-dependent protein kinase 4 (Plasmodium falciparum (isolate 3D7)) (Q8IBS5 whole entry, looked up): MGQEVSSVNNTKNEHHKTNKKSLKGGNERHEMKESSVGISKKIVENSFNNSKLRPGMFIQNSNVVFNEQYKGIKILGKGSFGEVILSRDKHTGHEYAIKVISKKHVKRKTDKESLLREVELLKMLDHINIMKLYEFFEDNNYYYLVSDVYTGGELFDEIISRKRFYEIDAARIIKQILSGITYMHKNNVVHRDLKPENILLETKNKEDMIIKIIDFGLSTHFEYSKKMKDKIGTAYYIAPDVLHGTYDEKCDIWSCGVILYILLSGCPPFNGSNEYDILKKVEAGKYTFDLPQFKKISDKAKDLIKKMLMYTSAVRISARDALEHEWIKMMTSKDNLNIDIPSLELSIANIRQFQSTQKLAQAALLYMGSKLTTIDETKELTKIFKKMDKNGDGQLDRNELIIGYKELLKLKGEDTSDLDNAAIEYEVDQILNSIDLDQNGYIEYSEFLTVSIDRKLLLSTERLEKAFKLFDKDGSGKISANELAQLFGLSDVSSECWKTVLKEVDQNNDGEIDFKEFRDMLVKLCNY

This test has as its target Calcium-dependent protein kinase 4 (Plasmodium falciparum (isolate 3D7)) (UniProt Q8IBS5). As to the kind of experiment: PfCDPK4 kinase inhibitors, biochemical, TCAMS library (AID 1159588). The note with it: recombinant PfCDPK4, Kinase-Glo ATP depletion luminescence. In general terms: Kinase-Glo measures the ATP left after a reaction by luminescence.
As for `O=C(Nc1cccc(OC2CCN(Cc3ccccc3)CC2)c1)Nc1cccc([N+](=O)[O-])c1`, the outcome was inactive. Next, `CCCNCc1ccc(-c2ccc(CN(Cc3cnc(C)cn3)C(=O)/C=C/c3ccccc3C)cc2)nc1`: “inactive”; `COc1ccc(CN2CCCC(OC(c3ccc(F)cc3)c3ccc(F)cc3)C2)c(O)c1` (stereo not given): “inactive”. Next, `Cc1cc(N[C@@H](Cc2ccccc2)C(=O)NC2CCCC2)nc(NCC2CCCCC2)n1`: “inactive”. The entry for `N=C(N)c1ccc(Oc2ccc(C(=N)N)cc2)cc1` is “inactive”. In the case of `COc1cccc2c(NCc3ccccc3)nc(NCCCN3CCCCC3C)nc12` (stereo not given), the result was inactive. Regarding `CCNc1cc(C(=O)N[C@@H](Cc2ccccc2)[C@H](O)CNCc2cc(OC)cc(OC)c2)cc(N2CCCC2=O)c1`, the result was inactive. The entry for `CS(=O)(=O)c1ccc(-c2nc(NCC3CCCCC3)cc(C(F)(F)F)n2)cc1` is “inactive”; for `CC(=NN=C(N)N)C(=O)Nc1ccc(Cl)c(Cl)c1` it is “inactive”. The entry for `Cc1[nH]c2ccc(O)cc2c1C1CCN(CCCCCNC(=O)/C=C/c2ccc(Cl)c(Cl)c2)CC1` is “inactive”. The entry for `O=C(Nc1ccccc1Cl)N(Cc1cc(Cl)cc(Cl)c1)CC(O)COc1ccc(Cl)c(F)c1` (stereo not given) is “inactive”; for `CO/C(=C\C=C\c1cc2cc(Cl)c(Cl)cc2[nH]1)C(=O)NCCCNC12CC3CC(CC(C3)C1)C2` it is “inactive”. As to `COc1ccc2[nH]c(C(=O)Nc3cccc(-c4ccc(CN(C)C)cc4)c3)cc2c1`, the result was inactive. The entry for `Brc1cc(Br)c2c(c1)C(NCCCNC1CCNc3c(Br)cc(Br)cc31)CCN2` (stereo not given) is “inactive”; for `CC(C)Nc1nc(NCCc2cnc[nH]2)nc(NCc2ccc(Cl)c(Cl)c2)n1` it is “inactive”. Next, `COC(=O)Nc1nc2cc3c(cc2s1)OCCO3`: “inactive”; `C[C@@H](CC1CCCCC1)OC(=O)N[C@H]1CCN(C#N)C1`: “inactive”. The entry for `Cc1cc(NC(=O)Nc2cccc(Cl)c2Cl)c2ccccc2n1` is “inactive”; for `CC(CN(C)C)C(=O)Nc1cccc(-c2ccc(-c3nc4ccccc4[nH]3)cc2)c1` (stereo not given) it is “inactive”; for `O=S(=O)(NCCN1CCCC1)c1ccc(-c2cccc(CNC3Cc4ccccc4C3)c2)cc1F` it is “inactive”. Take `O=C(Nc1ccc2c(c1)CCC2)c1cnc(N2CCN(c3ccncc3)CC2)c(Cl)c1`: the result was inactive. On to `O=C(NCC1CCC1)c1cnc(Nc2cccc(Cl)c2)nc1N1CCC1`, for which the result was inactive.

As for `COc1cc2ncnc(Nc3ccc4nc(-c5ccccc5)[nH]c4c3)c2cc1OC`, the outcome was inactive. The entry for `O=C(/C=C/c1ccc(Cl)c(Cl)c1)NCCCCCCN1CCN(C(=O)Nc2ccc(Cl)c(C(F)(F)F)c2)CC1` is “inactive”. The entry for `CCCCCn1c(Sc2ccc(C#N)c([N+](=O)[O-])c2)nnc1-c1cccc(Cl)c1` is “inactive”; for `OC(c1cc(C(F)(F)F)nc2c(F)cccc12)C1CCCCN1` (stereo not given) it is “inactive”; for `O=C(NCCCCN1CCN(c2cccc3ccccc23)CC1)c1ccc(NC(=O)c2ccc(Cl)cc2)cc1` it is “inactive”.

Regarding `Cc1[nH]c(C)c(-c2ccc(-c3ccc(F)cc3)nc2)c(=O)c1Br`, the outcome was inactive.

For `CCN(CC)c1ccccc1CNC(=O)c1cc(Cl)c(N)cc1OC`, the result was inactive. Next, `O=C(Nc1cccc(C(F)(F)F)c1)Nc1ccc(Cl)c(C(F)(F)F)c1`: “inactive”. Next, `Cc1cc(F)ccc1-c1nc(NCCCN2CCCC2=O)nc2c1ccc(=O)n2-c1c(F)cccc1F`: “inactive”; `COc1ccc(N2CCN(CCCC/C=C/c3ccc(NC(=O)c4cc(Cl)cc(Cl)c4)cc3)CC2)c(OC)c1`: “inactive”. The entry for `Nc1cccc(CNCc2ccc(-c3cccc(-c4nc5ccc(C(F)(F)F)cc5[nH]4)c3)cc2)c1` is “inactive”; for `CNCc1ccc2nc(-c3coc(Cc4cc(Cl)ccc4OCC(C)C)n3)[nH]c2c1` it is “inactive”. For the molecule `COc1ccc(-c2ccc(CNCc3ccccc3)cc2)cc1S(=O)(=O)NCCN1CCCC1`, the outcome was inactive. The entry for `O=C(Nc1cccc(CN2CCCN(Cc3ccc(O)cc3)CC2)c1)c1cccc(F)c1` is “inactive”. The entry for `CCOc1cc(C(=O)NCCN2CCCCC2)ccc1-c1nc2ccc(Cl)cc2[nH]1` is “inactive”; for `CCCCSc1nc2c(c(=O)n1Cc1ccco1)C1(CCCCC1)Cc1ccccc1-2` it is “inactive”.

For `CS(=O)(=O)N(c1ccccc1)c1cc(C(=O)N[C@@H](Cc2ccccc2)[C@H](O)CNC2CCCCC2)cc(N2CCCC2=O)c1`, the outcome was inactive. The entry for `COc1ccc2ncc(F)c(CCN3C[C@@H]4CCC[C@]4(CNCc4ccc5c(n4)NC(=O)CS5)C3)c2n1` is “inactive”.
